Measured values taken from PubChem BioAssay (NCI).
Where “and” joins values, the source holds several entries; their conditions need not be identical. Equal entries are not always repeated. About 83,000 compounds went through this panel and 20% of them were active in at least one assay; those are over-represented in the sample as a whole.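 A percent growth of 40 corresponds to 60% growth inhibition; 0 means no net growth; -100 means all cells died. Active threshold: below 10.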 Values without a mark were called inactive. Calls of active or inactive are those of the source.

Tests used:
Assay in all cases: NCI-60 one-dose screen, 48 h (100 = growth as untreated, 0 = no growth, -100 = all killed)
T-47D breast = conditions: 10 µM unless noted
BT-549 breast = conditions: 10 µM unless noted
MDA-MB-435 melanoma = conditions: 10 µM unless noted
SW-620 colon = conditions: 10 µM unless noted
MCF7 breast = system: MCF7 breast
HCT-116 colon = conditions: 10 µM unless noted
HCC-2998 colon = conditions: 10 µM unless noted
KM12 colon = conditions: 10 µM unless noted

Row | SMILES | growth (T-47D breast) | growth (BT-549 breast) | growth (MDA-MB-435 melanoma) | growth (SW-620 colon) | growth (MCF7 breast; 10 µM unless noted) | growth (HCT-116 colon) | growth (HCC-2998 colon) | growth (KM12 colon) [%] | growth (MCF7 breast; 10 µM) [%] | growth (MCF7 breast; 100 µM)
1 | COc1ccc(C(OCC2OC(n3ccc(NC(=O)c4ccccc4)nc3=O)C(O)C2O)(c2ccccc2)c2ccccc2)cc1 (stereo unspecified) | 40.2% | 44.3% | 31.1% | 56% | 13.3% | 3.43% (active) | 75.8% |  |  | 
2 | O=C(NOC(=O)c1ccccc1)c1ccccc1 | 101% | 107% | 96.4% | 93.8% | 107% | 95.7% | 112% |  |  | 
3 | Oc1ccc(Br)cc1Sc1cc(Br)ccc1O | 17.7% | 43.8% | 56.7% | 64.1% | 59.2% | 34.3% | 91.7% |  |  | 
4 | CCCCCCCCCCCCCCCC[N+]1(C)CCCC1c1cccnc1 (stereo unspecified) | 45.2% | -6.27% (active) | 63.9% | 53.2% | 41% | 35% | 19.8% | 41.7 |  | 
5 | Nc1nc(N)c2cc(Sc3cccc(C(F)(F)F)c3)ccc2n1 | 45% | 50.3% | 28.8% | 22.5% | 23.9% | 15% | -57.2% (active) | 24.8 |  | 
6 | O=C(O)c1cc2c(s1)C(=O)c1sccc1C2=O | 36% | -89.8% (active) | -99.6% (active) | -3.95% (active) | -56.6% (active) | -27.7% (active) | 8.88% (active) |  |  | 
7 | COc1cc(-c2ccc(-[n+]3nc(-c4ccc([N+](=O)[O-])cc4)nn3-c3ccc([N+](=O)[O-])cc3)c(OC)c2)ccc1-[n+]1nc(-c2ccc([N+](=O)[O-])cc2)nn1-c1ccc([N+](=O)[O-])cc1 | -34.2% (active) | 26.9% | -58.4% (active) | 2.63% (active) | -65% (active) | 6.85% (active) | 29.8% | 25.4 |  | 
8 | Cn1ccc(=Nc2ccc(NC(=O)c3ccc(N=c4ccn(C)c5ccc([N+](=O)[O-])cc45)cc3)cc2)cc1 | 54.9% | 56.1% | 83.4% | 70.8% | 55.6% |  |  |  |  | 
9 | O=C1/C(=C/c2ccccn2)CCc2ccccc21 | 84.9% | 106% | 88.5% | 85.5% | 59.4% | 90.4% | 100% | 86.9 |  | 
10 | CCCC[n+]1c(/C=C\c2c(OC)cc(OC)cc2OC)ccc2ccccc21 | -3.69% (active) | 15.5% | -41.2% (active) | 5.08% (active) | 4.3% (active) | 2.83% (active) | 2.5% (active) |  |  | 
11 | CCCCC(CCc1ccc([N+](=O)[O-])cc1)(C(C)=O)C(=O)OCC (stereo unspecified) | 90% | 117% | 100% | 91.4% | 91.1% | 92.2% | 109% | 92 |  | 
12 | Nc1cccc2cccc([N+](=O)[O-])c12 | 113% | 105% | 108% | 106% | 86.6% | 104% | 103% |  |  | 
13 | CC(C)c1ccc(Nc2n[nH]c(=S)s2)cc1 | 85.6% | 96.2% | 97.1% | 110% | 101% | 101% | 91% |  |  | 
14 | CCN1CCCC(Nc2cc(C)nc(/N=C(/N)Nc3ccc(Cl)c(Cl)c3)n2)C1 (stereo unspecified) | -49.2% (active) | -59.5% (active) | -51.7% (active) | -59.3% (active) | -73.5% (active) | -54.9% (active) | -71.5% (active) |  |  | 
15 | Cc1ccccc1N=C(N)Nc1ccccc1C (tested in a mixture with another compound) | 76.6% | 96.1% | 89.5% | 74.9% | 94.2% | 83.4% | 97.8% |  |  | 
16 | CC(C)=CCCC(C)C1=C(O)C(=O)C(C)=CC1=O (stereo unspecified) | -66.9% (active) | 24.7% | 102% | -49.5% (active) |  | -85.2% (active) | 100% | 86.8 | 66.9 | -52.3% (active) and -33.3% (active)
17 | Cc1cc(C)c(C#N)c(Sc2nc(C)c([N+](=O)[O-])c(C)c2C#N)n1 | 68.7% | 43.1% | 42.9% | 19.2% | 26.4% | 9.65% (active) | 100% |  |  | 
18 | O=S(=O)(O)c1cnccn1 | 78.6% | 95.3% | 105% | 112% | 98% | 86.5% | 102% |  |  | 
